Results on 8 compounds are retold here after ChEMBL document CHEMBL3988442, “University of Dundee, Small-Polar-MMV Screening Library” (2021).

Holding throughout (parameters): scale not given: direction of the effect not stated beside the values
The target of experiment [1] is Protein translocase subunit SecA (Escherichia coli (strain K12)) (UniProt P10408). Nature of the experiment: Assay to Identify E. coli SecA ATPase Inhibitors. In kind it is functional. The settings on record: 30 µM.
Experiment [2] concerns the target T1, Ubiquitin-activating enzyme e1, putative (Leishmania donovani (strain BPK282A1)) (UniProt E9BSI1).
T1 sequence (whole entry): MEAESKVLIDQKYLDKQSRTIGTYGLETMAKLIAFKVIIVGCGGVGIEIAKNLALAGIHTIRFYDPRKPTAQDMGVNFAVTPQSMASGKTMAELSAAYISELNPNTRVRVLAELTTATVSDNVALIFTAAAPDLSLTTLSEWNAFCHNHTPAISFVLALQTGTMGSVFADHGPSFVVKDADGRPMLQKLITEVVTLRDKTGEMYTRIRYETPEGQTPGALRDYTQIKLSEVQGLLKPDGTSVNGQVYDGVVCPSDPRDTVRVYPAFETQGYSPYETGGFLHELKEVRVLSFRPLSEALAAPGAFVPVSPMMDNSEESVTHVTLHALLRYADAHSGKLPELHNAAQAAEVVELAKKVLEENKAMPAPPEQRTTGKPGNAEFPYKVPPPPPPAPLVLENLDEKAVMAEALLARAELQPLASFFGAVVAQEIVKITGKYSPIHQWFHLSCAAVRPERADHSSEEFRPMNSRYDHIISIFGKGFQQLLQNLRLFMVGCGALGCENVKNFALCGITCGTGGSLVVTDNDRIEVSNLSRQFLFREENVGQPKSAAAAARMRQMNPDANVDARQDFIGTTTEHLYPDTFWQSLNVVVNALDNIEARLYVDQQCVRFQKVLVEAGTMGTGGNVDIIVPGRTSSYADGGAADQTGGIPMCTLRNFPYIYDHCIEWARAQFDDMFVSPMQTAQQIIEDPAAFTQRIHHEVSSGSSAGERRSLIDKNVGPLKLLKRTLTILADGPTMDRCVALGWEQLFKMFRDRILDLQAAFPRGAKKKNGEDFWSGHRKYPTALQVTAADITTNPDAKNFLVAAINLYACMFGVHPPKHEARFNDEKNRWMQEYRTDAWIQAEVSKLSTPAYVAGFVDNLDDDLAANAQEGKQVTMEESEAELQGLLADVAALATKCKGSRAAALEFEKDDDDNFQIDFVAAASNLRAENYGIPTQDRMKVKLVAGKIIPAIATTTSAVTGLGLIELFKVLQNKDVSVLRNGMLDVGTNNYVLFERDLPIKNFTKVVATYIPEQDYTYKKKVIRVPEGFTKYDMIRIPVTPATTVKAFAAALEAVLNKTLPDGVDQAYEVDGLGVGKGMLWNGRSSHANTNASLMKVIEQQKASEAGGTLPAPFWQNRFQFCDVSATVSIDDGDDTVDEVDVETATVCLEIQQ
Nature of the experiment: Leishmania donovani Ubiquitin Activating Enzyme (LdE1). The experiment is classed as functional. The note with it: 30 µM.

Experiment [3] has as its target AMP-activated protein kinase, AMPK (Homo sapiens) (UniProt P54646+O43741+P54619+Q9UGJ0+Q9Y478+Q13131+Q9UGI9). Nature of the experiment: AMP-dependent Kinase enzyme assay. An in vitro enzyme assay that detects ADP turnover that is directly proportional to AMPK activity. This uses naive AMPK that is activated during the assay with MK-8722. The experiment is classed as functional. The settings on record: 30 µM.

Experiment [4] has as its target Sialic acid-binding Ig-like lectin 9 (Homo sapiens) (UniProt Q9Y336). Nature of the experiment: Hs-Siglec9 ALPHAscreen SOP 20170721. The settings on record: 10 µM.
In another experiment the test system is Trypanosoma cruzi. Nature of the experiment: Trypanosoma cruzi phosphomannomutase and mannose-1-phosphate guanylyltransferase assay. The experiment is classed as functional. The note with it: 10 µM.
Experiment [5] has as its target T2, Arginase-2, mitochondrial (Homo sapiens) (UniProt P78540).
T2 sequence (whole entry): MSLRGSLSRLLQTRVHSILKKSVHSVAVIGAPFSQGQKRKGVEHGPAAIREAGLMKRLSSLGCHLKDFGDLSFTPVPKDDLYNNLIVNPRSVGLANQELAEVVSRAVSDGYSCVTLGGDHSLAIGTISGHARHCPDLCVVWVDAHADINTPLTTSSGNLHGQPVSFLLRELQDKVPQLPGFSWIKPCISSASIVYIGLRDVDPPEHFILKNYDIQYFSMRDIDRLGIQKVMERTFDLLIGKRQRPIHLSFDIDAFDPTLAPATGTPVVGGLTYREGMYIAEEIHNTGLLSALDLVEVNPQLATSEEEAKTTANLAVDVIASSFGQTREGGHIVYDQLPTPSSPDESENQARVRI
Nature of the experiment: in vitro enzyme assay to detect the production of urea directly proportional to the activity of Arginase II. Further: in the data most compounds retested in dose-response had high values. The note with it: 33.3 µM. The experiment is classed as functional.

For experiment [6], the target named is T3, Proteasome subunit beta (Trypanosoma cruzi) (UniProt O96673).
T3 sequence (whole entry): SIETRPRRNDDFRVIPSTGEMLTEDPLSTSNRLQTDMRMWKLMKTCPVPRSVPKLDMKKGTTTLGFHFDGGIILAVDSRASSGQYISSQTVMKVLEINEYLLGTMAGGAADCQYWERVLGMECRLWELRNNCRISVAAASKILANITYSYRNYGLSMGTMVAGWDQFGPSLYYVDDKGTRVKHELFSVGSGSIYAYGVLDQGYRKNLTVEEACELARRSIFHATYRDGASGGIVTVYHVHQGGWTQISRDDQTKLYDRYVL
Nature of the experiment: Trypanosoma cruzi proteasome chymotrypsin-like activity (TcProtChymo) assay. Further: in the data most compounds retested in dose-response had high values. The experiment is classed as functional. The settings on record: 9.37 µM.

For the next experiment, the species on record is Homo sapiens. Nature of the experiment: To identify inhibition of the IFN signalling (Jak-Stat) pathway via expression of an eGFP reporter gene under the control of an IFN-stimulated response element (ISRE) containing MxA promoter. The experiment is classed as functional. The settings on record: 30 µM. A general note: In a reporter assay the amount or activity of a reporter protein is the signal.

Experiment [7] concerns the target T4, Tyrosyl-tRNA synthetase, putative (Trypanosoma cruzi (strain CL Brener)) (UniProt Q4DSP6).
T4 sequence (whole entry): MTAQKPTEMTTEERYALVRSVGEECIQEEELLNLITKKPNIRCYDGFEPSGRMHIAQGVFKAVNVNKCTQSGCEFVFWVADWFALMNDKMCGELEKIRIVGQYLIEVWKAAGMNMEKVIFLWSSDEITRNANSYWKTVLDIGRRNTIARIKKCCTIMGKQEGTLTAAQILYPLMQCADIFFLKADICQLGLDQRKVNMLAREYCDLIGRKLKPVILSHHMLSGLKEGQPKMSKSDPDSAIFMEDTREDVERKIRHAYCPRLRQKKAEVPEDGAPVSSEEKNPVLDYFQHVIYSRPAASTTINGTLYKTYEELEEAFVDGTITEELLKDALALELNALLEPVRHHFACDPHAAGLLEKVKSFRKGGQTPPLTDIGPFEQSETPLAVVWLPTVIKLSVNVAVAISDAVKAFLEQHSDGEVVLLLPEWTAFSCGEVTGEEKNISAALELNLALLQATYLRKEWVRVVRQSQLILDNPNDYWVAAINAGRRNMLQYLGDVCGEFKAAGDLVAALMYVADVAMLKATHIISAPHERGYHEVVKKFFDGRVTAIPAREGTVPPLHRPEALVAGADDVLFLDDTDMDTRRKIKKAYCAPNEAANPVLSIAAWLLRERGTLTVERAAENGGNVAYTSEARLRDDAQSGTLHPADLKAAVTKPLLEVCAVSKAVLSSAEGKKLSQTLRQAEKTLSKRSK
Nature of the experiment: Trypanosoma cruzi tyrosyl tRNA synthetase (TcYRS) _High Tyrosine SOP. Further: in the data most compounds retested in dose-response had high values. The note with it: 30 µM. The experiment is classed as functional.

For experiment [8], the target named is T4, Tyrosyl-tRNA synthetase, putative (Trypanosoma cruzi (strain CL Brener)). Nature of the experiment: Trypanosoma cruzi tyrosyl tRNA synthetase (TcYRS) SOP. The experiment is classed as functional. The note with it: 30 µM.
Experiment [9] has as its target Chromo domain-containing protein 1 (Saccharomyces cerevisiae (strain ATCC 204508 / S288c) (Baker's yeast)) (UniProt P32657). Nature of the experiment: ScCHD-1 Enzyme Inhibition Assay. Further: in the data most compounds retested in dose-response had high values. The experiment is classed as functional. The note with it: 30 µM.

For some of these results: Entries with a potency or affinity are not part of this list.

Chain of Chromo domain-containing protein 1 (Saccharomyces cerevisiae (strain ATCC 204508 / S288c) (Baker's yeast)) (P32657 whole entry, the tested form may be a part): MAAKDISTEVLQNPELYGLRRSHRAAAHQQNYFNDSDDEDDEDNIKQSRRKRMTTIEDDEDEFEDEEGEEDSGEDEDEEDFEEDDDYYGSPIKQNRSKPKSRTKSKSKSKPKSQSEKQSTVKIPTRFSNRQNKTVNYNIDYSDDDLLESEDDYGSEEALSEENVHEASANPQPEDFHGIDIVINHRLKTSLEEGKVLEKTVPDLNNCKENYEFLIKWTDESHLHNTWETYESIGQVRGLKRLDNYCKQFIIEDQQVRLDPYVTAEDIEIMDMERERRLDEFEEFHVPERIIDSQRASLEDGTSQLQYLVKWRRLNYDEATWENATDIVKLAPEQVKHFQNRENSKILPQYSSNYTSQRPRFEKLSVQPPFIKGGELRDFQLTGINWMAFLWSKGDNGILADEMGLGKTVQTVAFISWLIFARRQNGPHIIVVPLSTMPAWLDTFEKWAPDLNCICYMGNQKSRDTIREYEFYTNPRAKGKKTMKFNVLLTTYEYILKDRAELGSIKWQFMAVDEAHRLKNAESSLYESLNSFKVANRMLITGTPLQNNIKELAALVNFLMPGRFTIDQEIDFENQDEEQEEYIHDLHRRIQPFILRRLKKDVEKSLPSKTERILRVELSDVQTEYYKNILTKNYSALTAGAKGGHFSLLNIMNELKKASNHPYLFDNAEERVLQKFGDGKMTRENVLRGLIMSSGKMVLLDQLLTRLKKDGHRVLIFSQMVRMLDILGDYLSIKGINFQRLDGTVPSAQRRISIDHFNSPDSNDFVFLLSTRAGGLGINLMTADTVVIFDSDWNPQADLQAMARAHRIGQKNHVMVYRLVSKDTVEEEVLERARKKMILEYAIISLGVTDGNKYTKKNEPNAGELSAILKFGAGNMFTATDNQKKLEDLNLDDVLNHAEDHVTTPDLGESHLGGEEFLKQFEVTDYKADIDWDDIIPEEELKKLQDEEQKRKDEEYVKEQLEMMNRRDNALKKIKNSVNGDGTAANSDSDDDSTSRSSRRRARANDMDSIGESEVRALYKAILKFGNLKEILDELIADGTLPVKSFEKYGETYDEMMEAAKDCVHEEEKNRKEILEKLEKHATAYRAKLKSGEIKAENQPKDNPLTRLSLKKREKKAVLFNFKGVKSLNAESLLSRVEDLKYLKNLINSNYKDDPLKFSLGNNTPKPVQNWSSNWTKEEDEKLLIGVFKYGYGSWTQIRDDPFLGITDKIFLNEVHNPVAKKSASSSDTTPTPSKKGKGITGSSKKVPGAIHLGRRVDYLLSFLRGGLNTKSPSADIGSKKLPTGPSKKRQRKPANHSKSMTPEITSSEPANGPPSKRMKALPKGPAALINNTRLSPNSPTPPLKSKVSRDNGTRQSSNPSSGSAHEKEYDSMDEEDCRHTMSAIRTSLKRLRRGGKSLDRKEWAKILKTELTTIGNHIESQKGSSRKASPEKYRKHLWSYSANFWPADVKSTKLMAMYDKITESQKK
Chain of Protein translocase subunit SecA (Escherichia coli (strain K12)) (P10408 whole entry): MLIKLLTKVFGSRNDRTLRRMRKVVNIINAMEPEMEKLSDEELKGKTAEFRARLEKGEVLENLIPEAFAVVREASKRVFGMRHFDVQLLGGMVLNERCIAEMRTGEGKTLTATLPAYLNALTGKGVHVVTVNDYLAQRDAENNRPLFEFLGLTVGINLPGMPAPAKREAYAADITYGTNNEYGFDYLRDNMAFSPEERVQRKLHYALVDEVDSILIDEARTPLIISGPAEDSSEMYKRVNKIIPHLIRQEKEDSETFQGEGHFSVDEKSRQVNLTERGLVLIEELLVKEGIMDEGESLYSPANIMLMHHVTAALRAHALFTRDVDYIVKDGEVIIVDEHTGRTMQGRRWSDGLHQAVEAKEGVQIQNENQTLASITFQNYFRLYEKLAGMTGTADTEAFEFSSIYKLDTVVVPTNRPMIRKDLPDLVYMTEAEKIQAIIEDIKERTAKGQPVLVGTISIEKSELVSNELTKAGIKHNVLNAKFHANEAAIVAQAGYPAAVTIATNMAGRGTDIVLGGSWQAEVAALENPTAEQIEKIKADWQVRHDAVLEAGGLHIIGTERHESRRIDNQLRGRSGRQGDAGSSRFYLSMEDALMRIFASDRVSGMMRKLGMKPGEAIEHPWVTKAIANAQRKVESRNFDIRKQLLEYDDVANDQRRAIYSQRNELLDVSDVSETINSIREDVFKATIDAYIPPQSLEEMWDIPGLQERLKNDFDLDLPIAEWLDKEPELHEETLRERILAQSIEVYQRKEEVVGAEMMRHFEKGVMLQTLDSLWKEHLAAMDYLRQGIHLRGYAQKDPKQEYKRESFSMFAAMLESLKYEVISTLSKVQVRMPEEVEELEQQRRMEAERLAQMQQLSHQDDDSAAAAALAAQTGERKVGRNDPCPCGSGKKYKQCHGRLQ
Chain of Sialic acid-binding Ig-like lectin 9 (Homo sapiens) (Q9Y336 whole entry): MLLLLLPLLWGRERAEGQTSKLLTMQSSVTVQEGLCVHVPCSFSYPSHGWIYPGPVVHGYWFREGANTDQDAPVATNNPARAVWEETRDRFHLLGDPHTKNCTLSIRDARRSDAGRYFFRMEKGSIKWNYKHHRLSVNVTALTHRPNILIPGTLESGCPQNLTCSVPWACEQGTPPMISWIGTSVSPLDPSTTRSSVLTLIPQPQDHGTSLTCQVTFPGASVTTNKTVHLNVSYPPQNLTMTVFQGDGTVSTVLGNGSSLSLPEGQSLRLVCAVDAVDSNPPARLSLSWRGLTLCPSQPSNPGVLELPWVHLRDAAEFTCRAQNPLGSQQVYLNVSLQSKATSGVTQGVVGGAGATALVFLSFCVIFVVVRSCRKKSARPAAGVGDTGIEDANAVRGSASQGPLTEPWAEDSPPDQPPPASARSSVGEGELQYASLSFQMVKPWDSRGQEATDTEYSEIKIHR

Turning to `Cc1cnn(CC2CN(CC(=O)Nc3nnc(C)s3)CCO2)c1` (stereo not drawn), the Percent Effect was -5.89% in [1]; 13.2% in experiment [2]; 0.773% in experiment [3]; 3.55% in experiment [4]; 7.71% in the experiment on Trypanosoma cruzi; -0.766% in experiment [5]. The Percent Effect in experiment [6] was 6.01%; in the experiment filed under Homo sapiens, -6.29%; in experiment [7], 3.43%; in [8], 12.2%; in [9] it was -12.5%.

As for `CSCc1cccc(S(=O)(=O)NCCCn2ccnc2)c1`, the Percent Effect in [1] is -5.68%; in experiment [2], -23.4%; in [3] it was -1.48%; in [4] it was 6.2%; in the experiment with Trypanosoma cruzi it was 1.67%; in experiment [5] it was -6.9%. Besides, the Percent Effect is 2.16% in [6]; 2.79% in the experiment listed under Homo sapiens; 7.53% in [7]; 21% in experiment [8]; -1.53% in [9].

In the case of `Cc1cc(C(=O)N2CCCC(c3noc(C)n3)C2)[nH]n1` (stereo not drawn), the Percent Effect in experiment [1] is -10.3%; in [2], 15.2%; in experiment [3], -4.15%; in [4], 16.6%; in the experiment with Trypanosoma cruzi it was 10.3%; in [5], -3.04%. Also, the Percent Effect in experiment [6] was -2.21%; in the experiment listed under Homo sapiens, 12.9%; in experiment [7] it was 8.37%; in [8] it was 21.5%; in experiment [9], -9.72%.

Regarding `CC(C)n1c(=O)nc2n1C(=O)N(c1ccc(F)cc1)C2`, the Percent Effect in [1] was -3.14%; in experiment [2] it was 13.2%; in [3], 0.365%; in experiment [4], 6.05%; in the experiment on Trypanosoma cruzi, 0.682%; in experiment [5], -2.37%. In addition, the Percent Effect in experiment [6] was 13.9%; in the experiment filed under Homo sapiens, -9.89%; in experiment [7], 4.25%; in experiment [8] it was 7.79%; in experiment [9] it was -5.52%.

Regarding `CC(=O)N1CCCN(C(=O)CCc2c(C)noc2C)CC1`, the Percent Effect was -5.5% in [1]; 18.4% in [2]; -6.52% in [3]; -3.87% in experiment [4]; 3.95% with Trypanosoma cruzi; 0.766% in experiment [5]. Also, the Percent Effect in experiment [6] is 9.52%; in the experiment filed under Homo sapiens, 9.31%; in experiment [7] it was 8.33%; in experiment [8] it was 19.5%; in experiment [9], -11.2%.

Take `Cc1nn(C)c(Cl)c1CNCc1cccnc1N1CCN(C)CC1`: the Percent Effect in experiment [1] was -3.92%; in experiment [2], 13.2%; in experiment [3] it was 2.58%; in experiment [4], 7%; in the experiment on Trypanosoma cruzi it was 2.24%; in [5], -5.92%. Also, the Percent Effect in experiment [6] was 17.4%; in the experiment listed under Homo sapiens, 4.03%; in experiment [7], 3.19%; in experiment [8], 18.2%; in experiment [9] it was -6.12%.

For the compound `CN(C)Cc1nc(C(C)(C)NC(=O)C2CC(=O)N(CC3CC3)C2)no1` (stereo not drawn), the Percent Effect was -8.14% in experiment [1]; 5.41% in experiment [2]; 0.168% in experiment [3]; 2.33% in [4]; -3.44% in the experiment with Trypanosoma cruzi; 3.14% in experiment [5]. In addition, the Percent Effect in [6] was -3.77%; in the experiment filed under Homo sapiens, 22.2%; in experiment [7], 1.98%; in experiment [8], 1.22%; in experiment [9], 4.96%.

For `Cn1c(CNc2c(F)cccc2-n2cccn2)cc(=O)n(C)c1=O`, the Percent Effect in [1] was -1.07%; in [2] it was 6.94%; in experiment [3], -4.86%; in experiment [4], 3.69%; in the experiment with Trypanosoma cruzi, 1.46%; in [5], 20.8%. Moreover, the Percent Effect in experiment [6] is 6.14%; in the experiment listed under Homo sapiens it was 5.47%; in experiment [7], 5.26%; in [8] it was 10.3%; in [9], -0.228%.
